The text below walks through data of ChEMBL document CHEMBL3988442, “University of Dundee, Small-Polar-MMV Screening Library” (2021).

Sequence of Sialic acid-binding Ig-like lectin 9 (Homo sapiens) (Q9Y336 whole entry): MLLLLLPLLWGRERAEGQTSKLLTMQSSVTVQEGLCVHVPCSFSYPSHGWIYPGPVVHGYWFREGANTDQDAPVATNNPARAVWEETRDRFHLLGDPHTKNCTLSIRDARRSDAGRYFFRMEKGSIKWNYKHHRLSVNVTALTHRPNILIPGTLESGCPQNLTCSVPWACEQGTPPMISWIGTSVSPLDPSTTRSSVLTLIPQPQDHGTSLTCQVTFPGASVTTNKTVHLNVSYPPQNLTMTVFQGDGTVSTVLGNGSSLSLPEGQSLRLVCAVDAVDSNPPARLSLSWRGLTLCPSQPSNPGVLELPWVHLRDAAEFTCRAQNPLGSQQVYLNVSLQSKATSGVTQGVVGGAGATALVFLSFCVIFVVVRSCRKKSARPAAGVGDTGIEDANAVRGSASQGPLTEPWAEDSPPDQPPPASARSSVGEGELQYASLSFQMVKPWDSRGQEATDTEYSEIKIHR

The first assay has as its target Sialic acid-binding Ig-like lectin 9 (Homo sapiens) (UniProt Q9Y336). As to the kind of experiment: Hs-Siglec9 ALPHAscreen SOP 20170721. The arrangement: scale not given: direction of the effect not stated beside the values. Conditions: 10 µM. On the technique in general: Bead proximity is the source of the signal in Alpha formats.
On to `Cc1cc(CNc2ccc(C(=O)N3CCCC(C)C3)cc2C)no1` (stereo unspecified), for which the Percent Effect is -5.45%.
As for `Cn1nc(C#N)c2c1CN(C(=O)c1cccnc1)CCC2`, the Percent Effect is -7%.
On the same count and under the same terms, with `CCOCCCNC(=O)c1nn(CC)cc1Cl` the figure was -8.09%.

A further assay concerns Trypanosoma cruzi. As to the kind of experiment: Trypanosoma cruzi phosphomannomutase and mannose-1-phosphate guanylyltransferase assay. Conditions: 10 µM. The arrangement: scale not given: direction of the effect not stated beside the values. In kind it is functional.
With `CC(=O)N1CCCN(Cc2csc(-c3ncccn3)n2)CC1`, the Percent Effect is -3.02%.
The same measure, in the same setting: with `O=C(NCCc1ccn(-c2ccccc2)n1)N1CCC1` the figure was 1.67%; with `O=C(NC1CC1)[C@H]1C[C@@H]2CCN(CCc3ccccc3)C[C@H]2O1`, -7.28%.
Same read-out and setting: with `CC1c2ncc(CN3CCN(C)CC3)n2CCN1CC1CC1` (stereo unspecified) the figure was 5.99%; with `O=S(=O)(c1cccs1)N1CC[C@H](O)[C@@H]1Cc1ccncc1`, -4.79%.
Still for that read-out and setting: with `COCc1nc2cc(NCc3ccncc3)ccc2o1` the figure was -1.76%.
In the case of `CCn1cc(CN(C)C(=O)c2cccc(CCC(C)(C)O)c2)cn1`, the Percent Effect was -5.36%.
Still for that read-out and setting: the same measure for `COCCCNC(=O)CCn1nc(C)c2ccccc21`: -6.09%.
The same measure, in the same setting: the same measure for `CCc1nc(CN2CCCC(NCc3ccc(C(N)=O)cc3)C2)no1` (stereo unspecified): 2.93%; for `CCS(=O)(=O)N1CCO[C@H]2[C@H](OCCCn3cccn3)CC[C@@H]21`: 3.48%.
Still for that read-out and setting: with `Cc1nccn1C1CCCN(C(=O)c2ccc3c(c2)COC3)C1` (stereo unspecified) the figure was 3.44%; with `Cc1cc(C)n(-c2ccc(CNCc3ccc(OC(C)C)cc3)cn2)n1`, 6.01%; with `CCc1nc(C2CCCN2Cc2nc3ccccc3o2)no1` (stereo unspecified), 1.67%.
Consider `CC(C)N1CCC(Cc2cc(-c3ccccc3C(=O)O)ncn2)CC1`, for which the Percent Effect was -0.988%.
On the same count and under the same terms, the same measure for `CC(=O)c1cccc(OCCCC(=O)NCC2CCCN2C)c1` (stereo unspecified): 3.57%; for `CN1C(=O)C[C@@H]2[C@@H]1CCN2C(=O)c1ccc[nH]1`: -1.59%.
On the same count and under the same terms, the same measure for `Cc1cc(C)n(-c2cncc(N3CCN(C(=O)C(C)(C)C)CC3)n2)n1`: -3.71%.
The same measure, in the same setting: with `C1CCCN(c2nc(C3CC3)ns2)CC1` the figure was -4.31%; with `Cn1cnnc1S(=O)(=O)C1CCN(S(=O)(=O)C2CC2)CC1`, -3.72%.
With `O=C(O)c1ccc(S(=O)(=O)Nc2ccc(Cl)c(F)c2)c(F)c1`, the Percent Effect stood at 1.04%.
As to `c1ccc(OCCN2CCCC(c3noc(C4CC4)n3)C2)cc1` (stereo unspecified), the Percent Effect was -3.02%.
The same measure, in the same setting: with `Cn1ccc(C(=O)N2CCN(CCc3ccccc3)CC2)cc1=O` the figure was -1.74%.
As for `CN(Cc1cccs1)C(=O)CN1CCCC1Cn1cncn1` (stereo unspecified), the Percent Effect is -1.08%.
Still for that read-out and setting: the same measure for `CNC(=O)C1(CCCc2ccncc2)CCCN1` (stereo unspecified): -2.96%; for `c1cn(Cc2nnc(C3CCN(C4CCOCC4)CC3)n2C2CC2)cn1`: -3.21%.
Same read-out and setting: the same measure for `COC(=O)CCc1c(C)nc2cc(O)nn2c1C`: 1.31%; for `CCN(CC1CCCO1)C(=O)Nc1cc(OC)c(OC)cc1C` (stereo unspecified): 4.06%.
For `Cc1noc(C(C)C)c1C(=O)NCC(c1ccsc1)N(C)C` (stereo unspecified), the Percent Effect is -5.19%.
Regarding `O=C(Cc1ccccn1)N1C[C@@H]2CC[C@H](C1)N(Cc1ccccc1)C2=O`, the Percent Effect is -4.05%.
For `COCCn1cc(C(=O)N2CCCC2c2cc(C)no2)ccc1=O` (stereo unspecified), the Percent Effect was -0.965%.
Same read-out and setting: the same measure for `CC(C)c1noc(CCCC(=O)N2CCC(Cc3cccnc3)CC2)n1`: -6.14%.
The same measure, in the same setting: with `Cc1nn(-c2ccccc2)c2c1C(c1ccc(C(=O)O)cc1)CC(=O)N2` (stereo unspecified) the figure was 6.33%; with `CC(OCC1CC1)C(=O)N1CCCN(c2ncccc2C#N)CC1` (stereo unspecified), -0.0934%; with `CCN(Cc1ccc2c(c1)OCCO2)S(=O)(=O)N(C)C(C)C`, 5.99%.
Same read-out and setting: the same measure for `CC(C)N(C)C(=O)C1=NOC2(CCN(C(=O)c3ccncc3)C2)C1` (stereo unspecified): -1.79%.
Turning to `CN1CCCC1c1cccc(Cc2ccccc2F)n1` (stereo unspecified), the Percent Effect is -0.79%.
Regarding `Cc1cc(CNc2ccc(C(=O)N3CCCC(C)C3)cc2C)no1` (stereo unspecified), the Percent Effect was -6.18%.
Regarding `Cn1nc(C#N)c2c1CN(C(=O)c1cccnc1)CCC2`, the Percent Effect is -2.66%.
For `CCOCCCNC(=O)c1nn(CC)cc1Cl`, the Percent Effect worked out at 3.14%.

The target of a further assay is T1, Arginase-2, mitochondrial (Homo sapiens) (UniProt P78540).
T1 sequence (whole entry): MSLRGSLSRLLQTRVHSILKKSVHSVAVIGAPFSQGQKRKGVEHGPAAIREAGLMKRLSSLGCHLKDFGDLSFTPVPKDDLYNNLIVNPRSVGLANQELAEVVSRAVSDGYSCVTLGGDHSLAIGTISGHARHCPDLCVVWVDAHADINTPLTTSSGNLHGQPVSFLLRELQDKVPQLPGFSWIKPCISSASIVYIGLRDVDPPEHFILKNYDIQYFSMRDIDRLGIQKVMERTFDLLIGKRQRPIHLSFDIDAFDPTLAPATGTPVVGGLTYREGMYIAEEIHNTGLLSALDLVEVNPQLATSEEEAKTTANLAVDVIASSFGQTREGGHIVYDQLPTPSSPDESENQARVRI
As to the kind of experiment: in vitro enzyme assay to detect the production of urea directly proportional to the activity of Arginase II. Set-up: scale not given: in the data most compounds retested in dose-response had high values. Conditions: 33.3 µM. It is filed as functional.
Turning to `CC(=O)N1CCCN(Cc2csc(-c3ncccn3)n2)CC1`, the Percent Effect was 3.55%.
On to `O=C(NCCc1ccn(-c2ccccc2)n1)N1CCC1`, for which the Percent Effect was -2.32%.
Still for that read-out and setting: the same measure for `O=C(NC1CC1)[C@H]1C[C@@H]2CCN(CCc3ccccc3)C[C@H]2O1`: 2.56%; for `CC1c2ncc(CN3CCN(C)CC3)n2CCN1CC1CC1` (stereo unspecified): -54.7%.
Still for that read-out and setting: the same measure for `O=S(=O)(c1cccs1)N1CC[C@H](O)[C@@H]1Cc1ccncc1`: 2.23%; for `COCc1nc2cc(NCc3ccncc3)ccc2o1`: 9.58%; for `CCn1cc(CN(C)C(=O)c2cccc(CCC(C)(C)O)c2)cn1`: 1.04%.
Still for that read-out and setting: the same measure for `COCCCNC(=O)CCn1nc(C)c2ccccc21`: -6.16%; for `CCc1nc(CN2CCCC(NCc3ccc(C(N)=O)cc3)C2)no1` (stereo unspecified): 1.14%.
For the compound `CCS(=O)(=O)N1CCO[C@H]2[C@H](OCCCn3cccn3)CC[C@@H]21`, the Percent Effect is -47.1%.
On to `Cc1nccn1C1CCCN(C(=O)c2ccc3c(c2)COC3)C1` (stereo unspecified), for which the Percent Effect worked out at 0.554%.
`Cc1cc(C)n(-c2ccc(CNCc3ccc(OC(C)C)cc3)cn2)n1`: the Percent Effect is -3.06%.
Same read-out and setting: the same measure for `CCc1nc(C2CCCN2Cc2nc3ccccc3o2)no1` (stereo unspecified): 2.74%.
Turning to `CC(C)N1CCC(Cc2cc(-c3ccccc3C(=O)O)ncn2)CC1`, the Percent Effect is 2.09%.
Same read-out and setting: with `CC(=O)c1cccc(OCCCC(=O)NCC2CCCN2C)c1` (stereo unspecified) the figure was 0%.
Same read-out and setting: with `CN1C(=O)C[C@@H]2[C@@H]1CCN2C(=O)c1ccc[nH]1` the figure was -3.99%; with `Cc1cc(C)n(-c2cncc(N3CCN(C(=O)C(C)(C)C)CC3)n2)n1`, -0.833%; with `C1CCCN(c2nc(C3CC3)ns2)CC1`, -2.27%.
The same measure, in the same setting: with `Cn1cnnc1S(=O)(=O)C1CCN(S(=O)(=O)C2CC2)CC1` the figure was -2.27%; with `O=C(O)c1ccc(S(=O)(=O)Nc2ccc(Cl)c(F)c2)c(F)c1`, 1.6%.
Consider `c1ccc(OCCN2CCCC(c3noc(C4CC4)n3)C2)cc1` (stereo unspecified), for which the Percent Effect is -1.56%.
Same read-out and setting: the same measure for `Cn1ccc(C(=O)N2CCN(CCc3ccccc3)CC2)cc1=O`: 3.23%; for `CN(Cc1cccs1)C(=O)CN1CCCC1Cn1cncn1` (stereo unspecified): -5.52%; for `CNC(=O)C1(CCCc2ccncc2)CCCN1` (stereo unspecified): -2.09%.
The same measure, in the same setting: the same measure for `c1cn(Cc2nnc(C3CCN(C4CCOCC4)CC3)n2C2CC2)cn1`: 0%.
Still for that read-out and setting: with `COC(=O)CCc1c(C)nc2cc(O)nn2c1C` the figure was -3.92%; with `CCN(CC1CCCO1)C(=O)Nc1cc(OC)c(OC)cc1C` (stereo unspecified), -2.28%; with `Cc1noc(C(C)C)c1C(=O)NCC(c1ccsc1)N(C)C` (stereo unspecified), -1.52%.
`O=C(Cc1ccccn1)N1C[C@@H]2CC[C@H](C1)N(Cc1ccccc1)C2=O`: the Percent Effect was -4.29%.
Same read-out and setting: the same measure for `COCCn1cc(C(=O)N2CCCC2c2cc(C)no2)ccc1=O` (stereo unspecified): 2.38%; for `CC(C)c1noc(CCCC(=O)N2CCC(Cc3cccnc3)CC2)n1`: 4.18%; for `Cc1nn(-c2ccccc2)c2c1C(c1ccc(C(=O)O)cc1)CC(=O)N2` (stereo unspecified): 2.6%.
In the case of `CC(OCC1CC1)C(=O)N1CCCN(c2ncccc2C#N)CC1` (stereo unspecified), the Percent Effect is -8.99%.
Regarding `CCN(Cc1ccc2c(c1)OCCO2)S(=O)(=O)N(C)C(C)C`, the Percent Effect worked out at 0.356%.
Same read-out and setting: with `CC(C)N(C)C(=O)C1=NOC2(CCN(C(=O)c3ccncc3)C2)C1` (stereo unspecified) the figure was -5.19%.
The same measure, in the same setting: the same measure for `CN1CCCC1c1cccc(Cc2ccccc2F)n1` (stereo unspecified): -3.02%.
The same measure, in the same setting: the same measure for `Cc1cc(CNc2ccc(C(=O)N3CCCC(C)C3)cc2C)no1` (stereo unspecified): -1.42%; for `Cn1nc(C#N)c2c1CN(C(=O)c1cccnc1)CCC2`: -1.94%.
Turning to `CCOCCCNC(=O)c1nn(CC)cc1Cl`, the Percent Effect is -8.28%.
